High-throughput results as filed in PubChem BioAssay.
Compounds with a hit are over-represented: about 7.5% of the library has one in this group of screens.
HCV inh – HCV inhibition. Potency, µM (titrated, usually from 41.8 µM), without a hit: at the top dose activity change, negative = inhibition, hits mostly inhibitors. 340,000 compounds, 3.4% hits. Huh7.5.1 HCVcc-Cre infection, luciferase reporter, 44 h; also: potency is read from the fitted curve at half-maximal effect
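Reporter virus HCVcc-Cre (~0.5 moi) infects cells exposed to compound; seeding density 1,000 cells/well with 4 h settling beforehand. Luminescence, 15 sec read, taken 44 h post-infection following a 15 min RT substrate incubation.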
FMDV inh – antivirals against foot and mouth disease virus | AID 1159524 | 410,000 compounds, 1.2% hits | Potency, µM (titrated, usually from 57.9 µM), for inactives: top-dose activity change, negative = inhibition, most hits filed as inhibitors | FMDV antiviral cell-based qHTS; calls by dose curve; tested in HEK293T cells; also: read-out not given here; potency is read from the fitted curve at half-maximal effect; nearly all actives have a fitted effect of over 45% in size
Vaccinia Venus – inhibitors of vaccinia virus (Venus reporter); Vaccinia virus Venus reporter expression, fluorescence; Potency, µM (highest dose often 36.5 µM), for the others: at the highest dose activity change, negative = inhibition, hits mostly inhibitors; 330,000 compounds, 0.46% hits; AID 720580; calls by dose curve; tested in A549 cells; also: potency is read from the fitted curve at half-maximal effect; nearly all actives have a fitted effect of over 30% in size
HCMV inh – blocks human cytomegalovirus replication; activity change, negative = inhibition, % at 57.5 µM; AID 1259415; 410,000 compounds, 4.5% hits; HFF cells, HCMV-luciferase reporter, 72 h; active compounds read low; in the data active = activity change below about -60%; inconclusive = no clear call, values can overlap the other calls; inactive = above about -39%
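Luciferase read-out from HCMV-luciferase-infected HFFs (MOI 1 PFU/cell) 72 h post infection at 37C; compounds added after 16 h cell attachment; activity normalized between buffer-only basal and Salinomycin (10uM) inhibitor controls.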
Vaccinia mCherry – inhibitors of vaccinia virus infection (mCherry reporter signal) | Vaccinia virus mCherry reporter infection, fluorescence | 310,000 compounds, 0.63% hits | Potency, µM (series often up to 36.5 µM), for the others: at the highest dose activity change, negative = inhibition, most hits filed as inhibitors; calls by dose curve; tested in A549 cells; also: potency is read from the fitted curve at half-maximal effect; nearly all actives have a fitted effect of over 35% in size
Giardia FBPA inh – blocks Giardia fructose-bisphosphate aldolase activity. A8B2U2. purified Giardia FBPA. Potency, µM (highest dose often 59.6 µM), inactives show at the highest dose activity, negative = inhibition, most hits filed as inhibitors. 290,000 compounds, 0.71% hits. AID 2451; also: potency is read from the fitted curve at half-maximal effect; nearly all actives have a fitted effect of over 55% in size
Target sequence (A8B2U2 whole entry, looked up): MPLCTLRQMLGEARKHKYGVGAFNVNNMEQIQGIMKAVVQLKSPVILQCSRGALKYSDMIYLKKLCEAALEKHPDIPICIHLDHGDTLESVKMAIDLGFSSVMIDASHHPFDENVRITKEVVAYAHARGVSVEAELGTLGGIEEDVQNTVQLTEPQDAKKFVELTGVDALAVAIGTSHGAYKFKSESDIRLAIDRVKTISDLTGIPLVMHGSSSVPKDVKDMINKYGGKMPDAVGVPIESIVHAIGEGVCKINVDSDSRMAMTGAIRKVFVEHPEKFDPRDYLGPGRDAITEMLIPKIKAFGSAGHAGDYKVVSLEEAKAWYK
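40 nM FBPA preincubated 10 min at RT with compound (up to 57.5 uM final), then substrate plus GAPDH/TPI/NAD/arsenate coupling and diaphorase/resazurin added. Fluorescence read after 20 min at RT, 525/598 nm.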
Active calls of the source: *; i = inactive; ? = inconclusive; . = not tested or not shown; [ ] = dose if it differs, or a comment. Unless noted, calls follow the shape of the dose curve; as a rule, active = well fitted curve in the direction sought with a large enough effect; inconclusive = small, poorly fitted or top-dose-only effect, or another doubt; inactive = no such curve, though single readings can be large; an effect the other way counts as inactive or inconclusive. % is scaled to controls: 0 for no effect and ±100 for the full control effect.

SMILES	HCV inh	FMDV inh	Vaccinia Venus	HCMV inh	Vaccinia mCherry	Giardia FBPA inh
Cc1nn2c(=O)cc(COC(=O)c3ccc(NC(=O)c4cccs4)cc3)nc2s1	.	14.1µM*	?	-99.6*	?	.
Cc1ccc(C(=O)N2CCCC(N3CCN(c4ccccc4C)CC3)C2)c(=O)[nH]1 (stereo not given)	13.6%	-3.3%	.	-69.7*	.	-6.0%
COc1cccc(C(=O)Nc2ccc(NC(=O)c3ccco3)nc2)c1	-23.3%	47.9%	-17.6%	-16.1	-22.1%	0.9%
CSc1nnc(-c2cccs2)n1-c1ccccc1	?	-11.6%	0.4%	15.1	-0.7%	7.1%
O=C1N[C@H](Cc2ccccc2)COC(=O)[C@H](Cc2ccc(F)cc2)CC/C=C/C[C@@H]1CC(=O)N(CCO)Cc1ccccc1	?	5.0%	?	54.0	28.2µM*	.
CCn1cc(C(=O)NCCCN(CC(C)C)CC(C)C)c(=O)c2cc(S(=O)(=O)N3CCc4ccccc4C3)ccc21	.	-14.1%	-5.0%	-1.9	-12.2%	.
CCOC(=O)N1CCN(c2cc(NCCC(=O)O)c3c4c(onc24)-c2ccccc2C3=O)CC1	?	0.0%	428.9%	.	43.6%	5.61µM*
CSCCC(NC(=O)c1ccccc1)C(=O)N1CC=C(c2ccccc2)CC1 (stereo not given)	?	9.3%	-18.5%	-23.9	-4.5%	.
CCOC(=O)C1CCCN(C(=O)Cn2ncc3c4ccccc4n(C)c3c2=O)C1 (stereo not given)	.	-8.2%	-2.9%	17.1	-4.9%	.
COCCn1c(SCC(=O)/C=C2\N(C)c3ccccc3C2(C)C)nnc1-c1ccncc1	?	?	.	-74.5*	.	0.1%
CCOC(=O)C(CC)(CC)C(=O)/C=C/c1ccc(Br)cc1	?	?	?	-106.4*	?	-0.2%
CCn1c(SCc2ccc(C(=O)Nc3cc(C)cc(C)c3)cc2)nnc1-c1ccncc1	11.2µM*	17.8µM*	?	-61.5*	.	-0.7%
CN(C)c1cc[n+](CC(=O)Nc2c(Cl)cc(Cl)cc2Cl)cc1	-3.2%	-9.4%	-18.2%	-67.5*	i	6.2%
CCOc1ccc(/C=C/C(O)=C2/C(=O)N(C)C3(C)CC2c2ccccc2O3)cc1OC (stereo not given)	?	?	-27.9%	-97.9*	?	-7.4%
CCOC(=O)c1c(-c2ccc(C)cc2)cn2ccccc12	10µM*	0.0%	-27.7%	16.8	.	5.1%
Cc1noc(-c2ccc(-c3noc(-c4ccccc4)n3)cc2)n1	.	33.2%	-1.3%	49.9	-4.8%	.
O=S1(=O)NC(C2CC2c2ccccc2)CCO1 (stereo not given)	4.4%	-11.9%	-16.5%	6.3	-7.1%	-3.5%
CC(C)CC(=O)N1CCN(Cc2cccc(F)c2)CC1	12.4%	4.8%	-7.0%	5.5	.	?
C#C[C@]1(O)CC[C@H]2[C@@H]3CCc4cc(OC)ccc4[C@H]3CC[C@@]21C	1.5%[8.37 µM]	-18.9%	-25.0%	37.7	i	0.4%
COc1ccc(CNC(=O)CCn2nc(C)c3c(C)n(-c4ccccc4)nc3c2=O)c(OC)c1	-9.3%	-5.7%	-11.8%	?	-15.0%	-0.9%
O=C(N/N=C/C(Br)=C\c1ccccc1)c1ccc2nc[nH]c2c1	?	7.7%	-23.6%	-75.9*	-27.7%	0.4%
COC(=O)COc1ccc(/C=N/NC(=O)CN(c2ccccc2OC)S(=O)(=O)c2ccccc2)cc1	?	?	1.9%	-99.8*	-19.3%	4.0%
COc1ccc(-c2c3c(=O)n(C)c(=O)n(C)c3c3n2-c2ccccc2NC3c2ccco2)cc1 (stereo not given)	.	?	-4.0%	14.0	-21.0%	.
Cc1cccc(N2C(=O)N(Cc3cccc(C#N)c3)c3ccccc3S2(=O)=O)c1	.	-15.3%	3.8%	1.1	10.7%	.
COc1ccc2nc(N3CCN(C(=O)c4ccco4)CC3)sc2c1	.	10.7%	-10.7%	14.3	-11.0%	.
SMILES	HCV inh	FMDV inh	Vaccinia Venus	HCMV inh	Vaccinia mCherry	Giardia FBPA inh
Cc1ccc(-c2nnc(Oc3cccc(C)c3)c3ccccc23)cc1	-7.8%	-12.7%	-3.7%	-36.1	-14.8%	4.8%
O=[N+]([O-])c1cc(/C=N/N/C(=N/c2ccccn2)c2ccccn2)ccc1O	?	31.3%	?	-82.7*	?	2.6%
COc1nnc(-c2ccc(N3CCCCC3)c(NC(=O)c3ccccc3Cl)c2)c2ccccc12	.	?	-16.1%[7.34 µM]	-99.3*	-13.8%[7.34 µM]	.
CN(C)CC(O)COC(c1ccc(Cl)cc1)c1ccc(Cl)cc1 (stereo not given)	3.16µM*	-11.1%	-23.5%	?	-8.6%	1.3%
Cn1nc(C(F)(F)F)c(-c2cccc(C(F)(F)F)c2)c1NC(=O)c1ccco1	-5.9%	-21.7%	.	-70.8*	.	-4.2%
NC1(C(=O)O)CCc2cc(P(=O)(O)O)ccc21 (stereo not given)	.	16.0%	-8.7%	.	-18.1%	.
COc1ccccc1C1CN(CCNC(=O)c2sccc2Cl)Cc2ccccc2O1 (stereo not given)	.	-5.7%	3.7%	.	-13.3%	.
CCOc1ccccc1-c1noc(CSc2nnc(-c3ccncc3)n2-c2ccc(F)cc2)n1	.	-19.8%	-25.7%	-3.8	i	.
O=C(CCS(=O)(=O)c1ccc(Cl)cc1)Nc1ccccc1Br	3.2%	-3.8%	?	-97.7*	?	-3.7%
COc1cc(/C=C2/SC(=S)N(Cc3ccccc3)C2=O)ccc1OCC(=O)O	-4.1%	?	24.1%	-34.9	i	-4.9%
COc1cccc(NC(=O)CSC2=C(C#N)C(c3ccco3)C3=C(CCCC3=O)N2)c1 (stereo not given)	?	13.9%	?	46.0	?	?
Cc1cccc(NC(=O)Cn2cc(C(=O)c3ccccc3)c3ccccc32)c1C	.	?	-25.2%	-66.6*	-18.2%	.
COc1cc(C2Oc3cc(C4Oc5cc(O)cc(O)c5C(=O)C4O)ccc3OC2CO)ccc1O (stereo not given)	?	?	-15.9%	-66.8*	-7.0%	10.9%
Cc1ccc(O)c(CN(C)Cc2cc(C)ccc2O)c1	-6.1%	26.3%	-27.4%	70.0	?	.
